# Screens as filed in PubChem BioAssay.
# Sampled rows, rich in hits. Any-hit rate of the full collection: about 1.1%.
# OPRM1-OPRD1 inv = inverse agonists of MOR-DOR heterodimerization, primary screen, cell-based, luminescence; inhibition, % at 9.3 µM; cell-based MOR-DOR heterodimer luminescence, inverse agonism; actives 0.21% (n = 340,000); in the data active = inhibition above about 22%, passing the limit was not always enough;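 note: 0% = cells with DMSO and 100% = wells without cells with DMSO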
# Target sequence (P35372 whole entry, looked up): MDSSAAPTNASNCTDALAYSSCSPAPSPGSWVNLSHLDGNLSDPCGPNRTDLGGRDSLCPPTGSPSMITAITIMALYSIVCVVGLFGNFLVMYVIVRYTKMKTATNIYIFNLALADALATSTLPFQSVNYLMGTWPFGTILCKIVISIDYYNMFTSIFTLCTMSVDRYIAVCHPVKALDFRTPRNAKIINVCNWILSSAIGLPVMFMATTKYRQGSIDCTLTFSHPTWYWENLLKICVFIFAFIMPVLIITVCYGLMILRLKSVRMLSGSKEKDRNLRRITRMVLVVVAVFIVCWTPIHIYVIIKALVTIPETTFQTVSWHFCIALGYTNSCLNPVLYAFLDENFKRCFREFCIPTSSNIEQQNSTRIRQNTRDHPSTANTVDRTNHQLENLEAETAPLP
# Target sequence (P41143 whole entry, looked up): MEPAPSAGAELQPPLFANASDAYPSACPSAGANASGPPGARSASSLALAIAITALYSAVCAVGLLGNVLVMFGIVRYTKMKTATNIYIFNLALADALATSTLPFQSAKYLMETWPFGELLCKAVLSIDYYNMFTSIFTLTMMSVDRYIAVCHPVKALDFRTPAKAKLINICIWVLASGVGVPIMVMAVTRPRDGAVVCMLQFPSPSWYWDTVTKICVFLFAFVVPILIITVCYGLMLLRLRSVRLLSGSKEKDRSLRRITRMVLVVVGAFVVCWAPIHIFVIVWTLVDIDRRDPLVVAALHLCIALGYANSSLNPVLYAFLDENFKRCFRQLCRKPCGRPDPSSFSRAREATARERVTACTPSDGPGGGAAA
# OPRM1-OPRD1 ag = agonists of OPRM1-OPRD1 heterodimerization, primary screen, cell-based, luminescence; Mu-type opioid receptor (Homo sapiens) + Delta-type opioid receptor (Homo sapiens), …; cells; activation, % at 9.3 µM; actives 0.3% (n = 340,000); AID 504326, 2011;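 note: 0% = vehicle-treated cells and 100% = reference agonist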
# HTR5A inv ag = HTR5A inverse agonists in luminescence cell assay, primary screen, counter-screen for OPRM1-OPRD1 heterodimer inverse agonist project, full-deck HTS. inhibition, % at 9.3 µM. 5-hydroxytryptamine receptor 5A (Homo sapiens), P47898. HTR5A cell line, inverse agonism. actives 0.083% (n = 340,000); in the data active = inhibition mostly above about 23%, no sharp cut-off; inactive = mostly below about 18%;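 note: 0% = cells with DMSO and 100% = no-cell wells with DMSO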
# HTR5A ag ctr = HTR5A agonists in luminescence cell assay, primary screen, counter-screen for OPRM1-OPRD1 heterodimer agonist project, full-deck HTS. cell-based. activation, % at 9.3 µM. AID 504692, 2011. actives 0.61% (n = 340,000). 5-hydroxytryptamine receptor 5A (Homo sapiens), P47898; in the data active = activation mostly above about 9.5%, no sharp cut-off; inactive = mostly below about 7.6%;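 note: 0% = cells with vehicle only and 100% = reference agonist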
# MOR-DOR ag conf = agonists of MOR-DOR heterodimerization, confirmation, cell-based, luminescence; AID 504904, 2011; cells, luminescence complementation; actives 45% (n = 830); activation, % at 9.3 µM; shares compounds with OPRM1-OPRD1 ag;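 note: 0% = vehicle-treated cells and 100% = reference agonist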
# HTR5A ag ctr2 = HTR5A agonists in cells, counter-screen for OPRM1-OPRD1 heterodimer agonist project, cell-based, luminescence; shares compounds with OPRM1-OPRD1 ag; HTR5A agonist counterscreen; activation, % at 9.3 µM; actives 8% (n = 830); in the data active = activation above about 17%;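 note: 0% = vehicle-treated cells and 100% = reference agonist response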
# OPRM1-D1 inv cf = inverse agonists of MOR-DOR heterodimerization, confirmation, cell-based, luminescence. actives 20% (n = 580). inhibition, % at 9.3 µM. shares compounds with OPRM1-OPRD1 inv. AID 504900, 2011. cells expressing OPRM1/OPRD1 heterodimer; in the data active = inhibition above about 32%;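 note: 0% = cells with DMSO and 100% = wells lacking cells with DMSO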
# HTR5A inv count = HTR5A inverse agonists, counter-screen for OPRM1-OPRD1 inverse agonist project, cell-based, luminescence; shares compounds with OPRM1-OPRD1 inv; HTR5A-expressing cells, inverse agonism; 580 tested, under 10 active; inhibition, % at 9.3 µM; call rule not given here;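 note: 0% = cells with DMSO and 100% = no-cell wells with DMSO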
# Active calls of the source: *; i = inactive; / = no result shown. Cut-off read from the data, not from the text of the source, unless noted: active = activation above about 18%; inactive = the rest.
SMILES,OPRM1-OPRD1 inv,OPRM1-OPRD1 ag,HTR5A inv ag,HTR5A ag ctr,MOR-DOR ag conf,HTR5A ag ctr2,others
COc1ccccc1N(/N=C1\Sc2ccccc2C1=O)C(C)=O,75*,-15,17,-9,/,/,OPRM1-D1 inv cf=-18;HTR5A inv count=-6
O=C(C1=C(O)C(=O)N(CCN2CCOCC2)C1c1ccco1)c1cc2ccccc2o1 (stereo not given),34*,-6,-4,1,/,/,OPRM1-D1 inv cf=-102;HTR5A inv count=-40
CC(NC(=O)c1ccc2ccccc2n1)c1ccccc1 (stereo not given),-2,0,-53,5,/,/,
CCN1C(=O)CS/C1=N\S(=O)(=O)c1ccc(Cl)cc1,5,-1,-1,0,/,/,
C(=N\Nc1nc(Nc2ccccc2)nc(Nc2ccccc2)n1)/c1ccncc1,-113,20*,4,-1,-2,-2,
COc1ccc(N=C2C(=O)Nc3ccccc32)cc1,50*,-9,8,-2,/,/,OPRM1-D1 inv cf=20;HTR5A inv count=-15
CN(C)C(CNC(=O)NC1CCCCC1)c1cccnc1 (stereo not given),i,158*,3,1,148*,-2,
COc1ccc(-n2c(-c3ccc(Br)cc3)c[n+]3c2SC(C)C3)cc1 (stereo not given),2,0,2,1,/,/,
Cc1cc(C)c(C(=O)CC2(O)C(=O)Nc3ccccc32)cc1C (stereo not given),2,0,22,-9,/,/,
CCO[C@@H]1OC(C(=O)N2CCN(Cc3ccccc3)CC2)=C[C@H](c2ccc(C(F)(F)F)cc2)[C@H]1CCCO,-21,4,9,-4,/,/,
CCN(CC)S(=O)(=O)c1ccc(N2CCCC2)c(NC(=O)C2=NN(c3ccccc3)C(=O)CC2)c1,8,-2,0,0,/,/,
CC(C)Cc1nnc(NC(=O)CN2C(=O)NC3(CC(C)CC(C)(C)C3)C2=O)s1 (stereo not given),17,-3,19,-2,/,/,
COc1ccc(NC(=O)CN2CCc3ccccc3C2)cc1S(=O)(=O)N1CCOCC1,-345,51*,-16,3,3,8,
O=C(CSc1nnc(-c2ccccc2O)o1)N1CCOCC1,3,0,8,-3,/,/,
CN(C)C(CNC(=S)Nc1ccc(F)cc1)c1cccnc1 (stereo not given),i,112*,9,2,-2,-3,
OC1CCN(c2cc(-c3ccccc3)nc3cc(-c4ccc(F)cc4)nn23)CC1,9,-2,-3,1,/,/,
Cc1ccc(NC2CCCN(C(=O)CCc3ccncc3)C2)cc1C (stereo not given),0,0,-49,-4,/,/,
O=C(NCc1ccc2c(c1)OCO2)c1nc(S(=O)(=O)Cc2ccccc2F)ncc1Cl,32*,-6,4,-1,/,/,OPRM1-D1 inv cf=9;HTR5A inv count=-3
COc1ccccc1Nc1nc(N)nc(CCl)n1,1,0,-12,3,/,/,
O=C(NNc1ccccc1)c1ccc(Cl)c(Cl)c1,40*,-9,8,-2,/,/,OPRM1-D1 inv cf=54*;HTR5A inv count=14
O=C1[C@H]2[C@@H](c3ccc(Cl)cc3)N3C(=O)N(c4cccc(F)c4)C(=O)[C@@]3(Cc3ccc(Cl)cc3)[C@H]2C(=O)N1C1CCCCC1,14,-3,11,1,/,/,
CCC(C)c1ccccc1O (stereo not given),16,-3,-12,3,/,/,
Cn1c(-c2c(N)n(-c3ccccc3)c3nc4ccccc4nc23)nc2ccccc21,-95,19*,2,-1,26*,0,
Cc1ccc(S(=O)(=O)/N=C2/C=C(Sc3ncn[nH]3)C(=O)c3ccccc32)cc1,-125,23*,-21,10,5,-6,
CCOc1ccc(NC(=O)CN(C)C(=O)C2CC(=O)N(Cc3ccco3)C2)cc1OCC (stereo not given),4,-1,-16,6,/,/,
SMILES,OPRM1-OPRD1 inv,OPRM1-OPRD1 ag,HTR5A inv ag,HTR5A ag ctr,MOR-DOR ag conf,HTR5A ag ctr2,others
O=C(NC(=S)Nc1ccccc1O)c1cccnc1,35*,-7,10,-3,/,/,OPRM1-D1 inv cf=23;HTR5A inv count=-9
CCOC(=O)N1CCN(C(=O)CCn2c(=S)[nH]c3ccccc3c2=O)CC1,14,-3,1,-3,/,/,
O=C(/C=C/c1ccccc1)c1ccc2c(c1)OCCCCO2,3,-1,11,-2,/,/,
O=C1C[C@@H]2c3c(cccc3CN1Cc1ccc(Cl)cc1)C[C@@H](O)[C@H]2O,14,-2,-2,0,/,/,
CCc1ccc(NC(=O)N(CCCN2CCOCC2)Cc2cccs2)cc1,-202,34*,-25,9,47*,-4,
S=c1nc(NCCc2ccccc2Cl)c2ccccc2[nH]1,-108,23*,-20,5,12,8,
Oc1ccc2ccccc2c1-c1sc(Nc2ccccc2)n[n+]1-c1ccc(F)cc1,-31,5,-12,2,/,/,
Cc1ccc(Cl)c2c1NC(=O)C2(O)CC(=O)c1ccccc1O (stereo not given),80*,-15,27,-4,/,/,OPRM1-D1 inv cf=75*;HTR5A inv count=-9
COc1cc(/C=N/Nc2ccc([N+](=O)[O-])cc2S(=O)(=O)N2CCOCC2)cc(OC)c1OC,13,-3,-2,1,/,/,
Cc1ccc2c(c1Br)/C(=N/N1C(=O)c3ccccc3C1=O)C(=O)N2,65*,-11,-1,-3,/,/,OPRM1-D1 inv cf=-34;HTR5A inv count=-21
COc1ccc(CCn2c(=S)[nH]c3cc(C(=O)NCc4ccco4)ccc3c2=O)cc1OC,-127,28*,-1,-1,24*,5,
O=C1C(=O)N(CCS(=O)(=O)c2ccccc2)c2ccc(Cl)cc21,3,-1,-2,1,/,/,
CCOC(=O)C1Oc2ccccc2C(C(=O)OC)=C1C(=O)OC (stereo not given),40*,-8,-8,2,/,/,OPRM1-D1 inv cf=i;HTR5A inv count=-4
CC(=O)Nc1ccc(CN2CCCC(CO)(Cc3ccccc3C)C2)cc1 (stereo not given),-225,49*,-1,0,13,-1,
CN(C)C(CNC(=O)c1ccc2ccccc2n1)c1ccccc1 (stereo not given),-437,58*,-8,3,-2,0,
COc1ccc(S(=O)(=O)NC(N)=NCCc2ccccc2)cc1,11,-1,14,3,/,/,
